PKA-R2B act = activators of PKA-R2B holoenzyme, primary screen, biochemical, fluorescence polarization, Cy5-IP20, human. 340,000 compounds, 0.079% hits. activation, % at 11.4 µM. PKA-R2B holoenzyme dissociation; R2B truncated from residue 108, S112A mutant; 0% DMSO only, 100% 113 µM cGMP. cAMP-dependent protein kinase catalytic subunit beta (Homo sapiens) + cAMP-dependent …;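 active means activation above a cutoff set at the mean over all compounds plus 3 SD, cut at about 18% in these data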;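 further: higher means more holoenzyme dissociation and a rise in polarization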
Target sequence (P31323 whole entry, looked up, other chains not shown, the tested form may be a part): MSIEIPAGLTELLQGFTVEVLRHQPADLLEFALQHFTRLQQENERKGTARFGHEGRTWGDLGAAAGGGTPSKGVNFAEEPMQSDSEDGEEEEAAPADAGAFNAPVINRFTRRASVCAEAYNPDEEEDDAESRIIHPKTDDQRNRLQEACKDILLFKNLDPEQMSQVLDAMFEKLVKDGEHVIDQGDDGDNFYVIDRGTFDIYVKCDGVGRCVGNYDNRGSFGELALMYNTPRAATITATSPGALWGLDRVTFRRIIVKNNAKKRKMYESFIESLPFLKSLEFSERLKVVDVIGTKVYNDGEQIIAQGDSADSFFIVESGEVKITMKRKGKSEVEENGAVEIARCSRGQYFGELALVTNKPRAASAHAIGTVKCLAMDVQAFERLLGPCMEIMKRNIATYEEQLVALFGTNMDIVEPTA
SUMO Mot1 rescue = yeast Mot1-301 growth rescue at high temperature, primary screen, SUMOylation pathway inhibitor project, S. cerevisiae, ATP luminescence, 38.5C; S. cerevisiae Mot1-301 growth rescue; percent above DMSO median, 100 means doubled; growth rescue, % at 18.8 µM; 320,000 compounds, 1% hits; AID 2716, 2010;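 active means every valid replicate shows activation above 250% relative to neutral control wells; inactive means the rest, any valid replicate at or below 250%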;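 further: OY570 slx delta 5 strain wells were the positive control but not used for scaling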
PKA-R1A activ = activators of PKA-R1A holoenzyme, primary screen, biochemical, fluorescence polarization, Cy5-IP20, bovine R1A, mouse PKAc; cAMP-dependent protein kinase type I-alpha regulatory subunit (Bos taurus) + …; PKA-R1A dissociation; scaled: DMSO 0%, 113 µM cGMP 100%; activation, % at 11.4 µM; 340,000 compounds, 0.083% hits; AID 504707, 2011;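 active means percent activation above the mean of all tested compounds plus 3 SD, cut at about 19% in these data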;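 further: higher means more PKAc released from R1A so a rise in polarization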
MsrA act = bovine MsrA enzyme activators, primary screen, biochemical, absorbance, HTS; purified bovine MsrA, absorbance read-out; Methionine sulfoxide reductase A (Bos taurus); AID 602163, 2012; 360,000 compounds, 0.3% hits; activation, % at 10.6 µM; in the data active means activation above about 7.5%;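 further: 0% = vehicle and 100% = reference activator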
MsrA inh = bovine MsrA enzyme inhibitors, primary screen, biochemical, absorbance, HTS; inhibition, % at 15.5 µM; purified bovine MsrA, absorbance read-out; 360,000 compounds, 0.75% hits; Methionine sulfoxide reductase A (Bos taurus);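 further: 0% = vehicle wells with enzyme and 100% = reference inhibitor wells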
Mot1 SUMO dose = growth restoration of Mot1-301 yeast on galactose, dose response, SUMO pathway inhibitor project, whole organism, S. cerevisiae, ATP luminescence, cherry-picked samples; shares compounds with SUMO Mot1 rescue; AID 493004, 2010; S. cerevisiae Mot1-301 galactose growth, 24 h; -100 = growth of slx-deleted rescue strain; 2,300 tested, under 10 active; growth activity, percent, % at 42 µM;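 active means Signal drops as the depositor expects, and the fitted half-maximal dose is no more than ten times the top valid tested dose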;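 further: more negative values mean stronger growth rescue toward the control strain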
MsrA act confirm = bovine MsrA activators, retest, confirmation, biochemical, absorbance, HTS; shares compounds with MsrA act; purified bovine MsrA, absorbance read-out; activation, % at 10.6 µM; 1,000 compounds, 12% hits; in the data active means activation above about 4%;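 further: enzyme coupled to thioredoxin and thioredoxin reductase with NADPH; 0% = vehicle wells and 100% = reference activator wells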
MsrA inh confirm = bovine MsrA inhibitors, retest, confirmation, biochemical, absorbance, HTS; purified bovine MsrA, absorbance read-out; 2,300 compounds, 41% hits; AID 651822, 2012; shares compounds with MsrA inh; inhibition, % at 15.5 µM;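 further: coupled to thioredoxin reductase with NADPH and selenocystamine and DMSO as substrate; 0% = vehicle only and 100% = full effect of reference inhibitor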
Starred values were filed as active, the others as inactive; / = not tested or not shown; + = active, no number; [ ] = another dose, or the depositor's remark. The list is not random: actives were taken first. Their share in the collection is about 2%. Unless noted, no stated cut-off is given here; in the data, active means inhibition above about 4.5%; inactive means the rest.

SMILES | PKA-R2B act | SUMO Mot1 rescue | PKA-R1A activ | MsrA act | MsrA inh | Mot1 SUMO dose | MsrA inh confirm | others
O=C(O)Cc1sc(Nc2ccccc2)nc1-c1cccs1 | -4 | 415* | -5 | -7 | 4.9* | -1 | 0
Cc1nn(S(=O)(=O)c2cccc([N+](=O)[O-])c2)c(C)c1Br | 7 | -17 | 4 | -3 | -1 | / | /
CNS(=O)(=O)c1cccc(C(=O)OCC(=O)Nc2ccc(OC)cc2[N+](=O)[O-])c1 | -11 | 810* | -9 | -4 | 6.0* | 0 | 1
COc1cccc(/C=C2\SC(N3CCC(C)CC3)=NC2=O)c1OC | 0 | 615* | 1 | -4 | 5.9* | 0 | 4
Cc1c(=O)n(OCc2ccccn2)c2ccccc2[n+]1[O-] | -2 | 946* | -10 | -3 | 4.9* | 0 | 1
O=c1[nH]c(CN2CCN(CCO)CC2)nc2ccccc12 | -3 | 587* | -1 | 8.9* | 1 | 0 | / | MsrA act confirm=0
CCC(=O)/C=C1\Sc2ccc(OC)cc2N1CCO | 5 | -5 | 1 | -1 | 4 | / | /
C[C@@H]1CN([C@@H](C)CO)C(=O)CCCn2cc(nn2)CO[C@H]1CN(C)C(=O)NC1CCCCC1 | / | / | / | / | -1 | / | /
O=C(O)CCCC(=O)OCCCc1cc2ccccc2c(=O)o1 | / | / | / | / | 0 | / | /
Cc1ccccc1C(=O)/C=C1\NC(=O)CS1 | 5 | 368* | -5 | -6 | 6.3* | -1[21 µM] | 6.6*
CCCCCCCCN1C(=O)[C@@H](CC(=O)N2CCOCC2)C[C@@]2(C(=O)OC)C1=C[C@H](C(C)(C)C)O[C@@H]2C | / | / | / | / | 0 | / | /
CCOc1cc(/C=N/NC(=O)C(=O)N/N=C/c2ccc(O)c(OCC)c2)ccc1O | -1 | 768* | 7 | -4 | 5.5* | -1 | 4
CCOC(=O)c1cnc2c(OC)cccc2c1N1CCN(c2ccccc2OC)CC1 | -1 | + | -5 | 8.5* | 0 | 0 | / | MsrA act confirm=-1
O=C(NCCN1CCOCC1)c1ccc(F)cc1 | -1 | 136 | -4 | -5 | 0 | / | /
C[C@H](c1ccccc1)N1C[C@@H](COCc2ccccc2)Oc2cccc(N3CCCCC3)c2S1(=O)=O | / | / | / | / | 0 | / | /
CC(C)C[C@@H]1COc2cc(NCCO)ccc2S(=O)(=O)N1 | / | / | / | / | -1 | / | /
CCc1cc2c(=O)c(-c3nc4ccccc4n3C)c(C)oc2c(CN2CCOCC2)c1O | 0 | 520* | 5 | -10 | 5.0* | -1 | 1

Assay outcomes (PubChem)
